# From the supplement of paper PMC12669032
# Values without a mark were called inactive.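 Rule for the calls: active = AUC reduced over 20% with Padj below 0.05 in at least 2 of 3 replicates; inactive = otherwise.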
# Tests used:
# Assay in all cases: growth AUC relative to DMSO control (median of replicates) (fraction); higher = more growth (less inhibition), active = hit call of the paper
# Conditions in all cases: 20 µM; 24 h
# Akkermansia muciniphila = test system: Akkermansia muciniphila
# Procedure, shortened: (§1)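 Area under the growth curve was normalised to the plate median of solvent-only wells, except on the industrial chemical plate, where row and column medians were used. Curves came from gut bacterial monocultures grown anaerobically at 37 °C in mGAM with 20 µM compound (1% DMSO), starting at OD600 0.05 and read at OD600 every hour for 24 h. The minimum OD of each curve was set to 0, and values are medians of three biological replicates grown on separate days.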
# Bacteroides caccae = test system: Bacteroides caccae
# Procedure, shortened: as §1
# Bacteroides clarus = test system: Bacteroides clarus
# Procedure, shortened: as §1
# Bacteroides dorei = test system: Bacteroides dorei
# Procedure, shortened: as §1
# Bacteroides stercoris = test system: Bacteroides stercoris
# Procedure, shortened: as §1
# [1] = test system: Bacteroides thetaiotaomicron
# Procedure, shortened: as §1
# Bacteroides uniformis = test system: Bacteroides uniformis
# Procedure, shortened: as §1
# [2] = test system: Bifidobacterium longum subsp. longum
# Procedure, shortened: as §1
# Clostridium difficile = test system: Clostridium difficile
# Procedure, shortened: as §1
# Collinsella aerofaciens = test system: Collinsella aerofaciens
# Procedure, shortened: as §1
# Coprococcus comes = test system: Coprococcus comes
# Procedure, shortened: as §1
# Escherichia coli ED1a = test system: Escherichia coli ED1a
# Procedure, shortened: as §1
# Escherichia coli IAI1 = test system: Escherichia coli IAI1
# Procedure, shortened: as §1
# Eubacterium rectale = test system: Eubacterium rectale
# Procedure, shortened: as §1
# [3] = test system: Fusobacterium nucleatum subsp. animalis
# Procedure, shortened: as §1
# Lactobacillus gasseri = test system: Lactobacillus gasseri
# Procedure, shortened: as §1
# Lactobacillus paracasei = test system: Lactobacillus paracasei
# Procedure, shortened: as §1
# Odoribacter splanchnicus = test system: Odoribacter splanchnicus
# Procedure, shortened: as §1
# [4] = test system: Parabacteroides distasonis
# Procedure, shortened: as §1
# Parabacteroides merdae = test system: Parabacteroides merdae
# Procedure, shortened: as §1
Compound,growth AUC (Akkermansia muciniphila),growth AUC (Bacteroides caccae),growth AUC (Bacteroides clarus),growth AUC (Bacteroides dorei),growth AUC (Bacteroides stercoris),growth AUC [1],growth AUC (Bacteroides uniformis),growth AUC [2],growth AUC (Clostridium difficile),growth AUC (Collinsella aerofaciens),growth AUC (Coprococcus comes),growth AUC (Escherichia coli ED1a),growth AUC (Escherichia coli IAI1),growth AUC (Eubacterium rectale),growth AUC [3],growth AUC (Lactobacillus gasseri),growth AUC (Lactobacillus paracasei),growth AUC (Odoribacter splanchnicus),growth AUC [4],growth AUC (Parabacteroides merdae)
CCCCOC(=O)[C@@H](C)Oc1ccc(Oc2ccc(C#N)cc2F)cc1,1.1,0.973,1,0.969,0.973,0.954,0.975,0.984,0.981,0.984,1.01,1,0.966,1.11,1.01,0.87,0.939,1,0.704 (active),0.971
CCOP(=S)(OCC)SCS(=O)C(C)(C)C (stereo not given),0.905,0.997,1.02,0.944,1.08,1.02,0.989,1.02,1,0.987,1.05,1.04,1.01,1.01,1.07,0.959,0.754,1.04,1.01,1.01
O=C(O)c1ccc(Cl)nc1,0.953,0.985,1.02,0.985,1.08,1.01,1.04,0.902,1.03,0.999,0.946,1.01,0.967,1.05,1.1,1.15,0.974,0.968,1.02,1.01
O=S1(=O)OCC2C(CO1)C1(Cl)C(Cl)=C(Cl)C2(Cl)C1(Cl)Cl (stereo not given),1.39,0.997,0.945,0.962,0.765,0.984,0.914,1.11,1,0.993,1.01,0.991,1,1.01,0.935,0.919,1.02,1.02,1.09,0.955
COC(=O)N(OC)c1ccccc1COc1ccn(-c2ccc(Cl)cc2)n1,0.936,0.803,0.91,0.972,1.09,0.91,0.861,1.03,0.989,1,0.998,1.02,0.99,1.1,1.19,0.88,0.988,0.881,0.57 (active),0.911
COP(=S)(OC)Oc1ccc([N+](=O)[O-])c(Cl)c1,1.04,0.99,0.973,0.972,0.973,0.993,0.943,1.01,0.961,0.958,0.95,0.97,0.984,1.18,0.975,0.893,0.974,0.876,0.921,0.932
N#Cc1nn(-c2c(Cl)cc(C(F)(F)F)cc2Cl)c(N)c1S(=O)C(F)(F)F (stereo not given),1.07,0.964,0.881,0.897,0.95,0.986,0.895,0.951,0.966,1.04,1,1.01,0.981,0.951,0.974,0.811,0.98,0.93,0.714 (active),0.87
CC(C)N(Cc1ccccc1)C(=O)C(C)(C)C,1.11,0.928,0.976,0.936,0.958,0.98,0.999,1.04,0.937,0.92,0.988,0.966,0.971,1.03,0.969,0.814,0.934,1.07,0.989,0.948
COc1cc(C)c(C(=O)c2c(OC)ccc(Br)c2C)c(OC)c1OC,1.05,1,0.959,0.992,0.958,0.951,0.91,0.885,1.03,0.956,1.04,1.01,0.971,1.02,1.01,0.709,1.03,1.05,0.528 (active),1.01
Cc1cc(Cl)ccc1O,1.04,1.02,1.03,1.01,1.09,1.03,1,0.911,1,1.01,0.989,1,1.02,1.02,1.07,0.979,0.873,1.07,1.02,1.04
CNC(=O)Oc1ccccc1OC(CCl)OC (stereo not given),1.17,0.941,1.06,0.955,1.23,1.02,0.982,1.02,1.03,1.07,1.01,1.02,1.02,1.16,1.19,1.04,1.04,1.05,0.988,1.06
c1coc(-c2nc3ccccc3[nH]2)c1,1.03,0.937,1,0.919,1.17,0.96,0.968,1.04,0.971,0.945,1.02,1.01,0.986,1.09,0.985,0.949,0.997,0.879,0.977,0.961
CCCCC(C#N)(Cn1cncn1)c1ccc(Cl)cc1 (stereo not given),1.04,1.02,0.952,0.98,0.861,0.984,0.975,1.04,0.985,0.959,1.02,0.966,0.97,1.01,1.02,0.965,0.916,1.04,1.02,0.988
COP(=S)(OC)Oc1ccc(S(=O)(=O)N(C)C)cc1,0.82,0.947,0.999,0.962,0.84,0.983,0.981,0.984,0.976,0.977,0.984,1,0.985,0.998,0.894,0.925,0.935,0.977,1.01,0.969
COCCOC(=O)C(C#N)(C(=O)c1ccccc1C(F)(F)F)c1ccc(C(C)(C)C)cc1 (stereo not given),1.07,0.937,0.965,0.927,0.941,1.01,0.942,1.01,0.943,0.885,0.971,0.953,0.966,1.05,1.03,0.839,0.908,1,0.723,0.946
O=C(O)c1ccc(=O)[nH]c1,1.06,1.02,1.01,1.02,0.972,0.984,1.01,1,1.01,0.977,0.999,0.99,1.03,0.976,0.982,0.972,0.987,0.985,1.02,0.983
